Screening results: PubChem BioAssay, National Center for Advancing Translational Sciences (NCATS)
SARS PLP yeast: inhibitors of SARS-CoV papain-like protease in yeast. S. cerevisiae expressing SARS-CoV PLpro, growth rescue. Potency, µM (doses to about 32.9 µM), most hits filed as activators. 0.19% of 330,000 active. AID 485353; calls by dose curve; note: nearly all actives have a fitted effect of over 55% in size
HCMV inh: inhibitors of human cytomegalovirus; HFF cells, HCMV-luciferase reporter, 72 h; stronger effect = lower value; activity change, negative = inhibition, % at 57.5 µM; 4.5% of 410,000 active; in the data active = activity change below about -60%; inconclusive = no clear call, values can overlap the other calls; inactive = above about -39%
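After 16 h attachment at 37C, HFF cells received test compound and HCMV-luciferase (1 PFU/cell); reporter luminescence read 72 h later, data normalized against buffer-only and known inhibitor Salinomycin.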
Sm TGR block: blocks Schistosoma mansoni thioredoxin glutathione reductase | 3% of 360,000 active | purified TGR, DTNB reduction, TNB absorbance 405 nm | Q962Y6 | Potency, µM (series often up to 114 µM), most hits filed as inhibitors; note: nearly all actives have a fitted effect of over 60% in size
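TGR 20 nM + NADPH 100 uM (dispensed conc.), cpd preinc 15 min RT; start with NADPH (500 uM addition) then DTNB (15 mM addition). Kinetic TNB absorbance, 405 nm filter. Four-parameter Hill fit across titration.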
Pf growth 96h: inhibits malaria parasite growth, 96 h; P. falciparum luciferase reporter growth, 96 h; Potency, µM (top dose mostly 28.7 µM), hits mostly inhibitors; AID 504834; 6.9% of 320,000 active
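Readout is luminescence from an integrated firefly luciferase in P. falciparum. Red cells, 2% hematocrit and 0.05% parasitemia final, were cultured with compound through two parasite generations (96 hours) at 37 C, 5% CO2.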
HCV inh: blocks hepatitis C virus; Huh7.5.1 HCVcc-Cre infection, luciferase reporter, 44 h; Potency, µM (titrated, usually from 41.8 µM), most hits filed as inhibitors; 3.4% of 340,000 active; AID 651820
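Cells seeded at 1,000/well and cultured 4 h, then compounds added followed by HCVcc-Cre virus (~0.5 moi). After 44 h further culture, luciferase substrate was added, plates held 15 min at room temperature, and luminescence read for 15 sec.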
Pf growth 48h: inhibits P. falciparum growth in the first generation, 48 h; P. falciparum luciferase growth in erythrocytes, 48 h; Potency, µM (titrated, usually from 28.7 µM), hits mostly inhibitors; 5.9% of 310,000 active; AID 504832
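Luciferase-expressing P. falciparum in infected erythrocytes (2% hematocrit, 0.1% parasitemia final) in RPMI 1640/0.5% Albumax were exposed to compound for 48 hours at 37 C, 5% CO2; growth read as luminescence.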
Each line names hits and unclear results; the compound was inactive in the other large screens; ! = not active in a repeat. Rows were chosen to be rich in hits. Some 15% of all compounds tested hit in one or more screens of this group. Unless noted, calls come from the whole dose curve; as a rule, active = well fitted curve in the direction sought with a large enough effect; inconclusive = small, poorly fitted or top-dose-only effect, or another doubt; inactive = no such curve, though single readings can be large; an effect the other way counts as inactive or inconclusive.

O=C(c1ccccc1)N1CCN(C(=O)C23CC4CC(CC(C4)C2)C3)CC1	Pf growth 48h inconclusive
CCc1nn(CC(=O)Nc2ccc(N(CC)CC)cc2C)c(=O)c2cc3sccc3n12	none (no result: SARS PLP yeast, Pf growth 96h, HCV inh, Pf growth 48h)
Cc1nc2ccc(NC(=O)[C@@H](NC(=O)c3c(F)cccc3F)C(C)C)cc2s1	Pf growth 96h inconclusive, HCV inh inconclusive, Pf growth 48h 2.1µM
Nc1nonc1-n1nnc(C(=O)N/N=C/c2cccc(F)c2)c1-c1ccc2c(c1)OCO2	Pf growth 96h 0.066µM, Pf growth 48h 0.12µM
Cc1ccccc1NC(=O)Cn1c(SCC(=O)Nc2ccc(F)cc2)nc2ccccc21	HCMV inh -64 (no result: SARS PLP yeast, Pf growth 96h, HCV inh, Pf growth 48h)
CCN(CC)c1ccc(/C=N/NC(=O)c2nnn(-c3nonc3N)c2-c2ccc(C)cc2)cc1	Pf growth 96h 5.9µM, Pf growth 48h inconclusive
CCn1c(=O)c2cc(C(=O)NCCCN3CCC(C)CC3)sc2c2ccccc21	HCMV inh -76.1 (no result: SARS PLP yeast, Pf growth 96h, HCV inh, Pf growth 48h)
CC(Sc1ccccc1)C(=O)NN=C1CCN(C)CC1 (stereo unspecified)	none
Cc1ccc(NC(=O)CSc2ncc3c(n2)-c2ccccc2N(C)S3(=O)=O)c(Cl)c1	none (no result: SARS PLP yeast, Pf growth 96h, HCV inh, Pf growth 48h)
Cc1nc2ccccc2n1CCCOc1ccccc1	Pf growth 96h inconclusive, HCV inh inconclusive
CNc1nc(Cl)c(SC)c(N2CCOCC2)n1	HCV inh 0.89µM
Cn1c(=O)cc(SCC(=O)NCC2COc3ccccc3O2)c2ccccc21 (stereo unspecified)	Pf growth 96h 2.9µM
O=C(c1ccccc1)c1ccc(OCCCN2CCCCC2)cc1	Pf growth 96h inconclusive, HCV inh inconclusive (no result: Pf growth 48h)
O=C(O)CSc1nc2c(c(C(F)(F)F)n1)CCCC2	HCMV inh -96!
O=C(Cc1ccc([N+](=O)[O-])cc1)N1CCCCCC1	Pf growth 96h inconclusive
CCOC(=O)C(N)CSC1CC(=O)N(c2ccc(C(=O)OC)cc2)C1=O (stereo unspecified)	SARS PLP yeast inconclusive, Sm TGR block inconclusive, Pf growth 96h 5.2µM
O=C(NC1CCCCC1)C(c1cccnc1)N(CCc1ccccc1)C(=O)Cc1cccs1 (stereo unspecified)	HCMV inh inconclusive, Pf growth 48h 13µM
Cc1cc(CNC(=O)COc2ccccc2F)c2ccccc2n1	HCMV inh inconclusive, HCV inh 25µM
O=C(O)COc1ccc(CCNS(=O)(=O)c2ccccc2)s1	none (no result: SARS PLP yeast, HCMV inh, Sm TGR block, HCV inh)
Cc1cc(C(=O)CSc2ccc(F)cc2)cc(C)c1O	HCV inh inconclusive
CC(NC(=O)C=Cc1ccco1)C(=O)NC(Cc1ccccc1)C(N)=O (stereo unspecified)	none (no result: SARS PLP yeast, Sm TGR block, Pf growth 96h, HCV inh, Pf growth 48h)
COc1ccc(CC(=O)NCC2CCCN(Cc3ccc(OC)cc3F)C2)cc1 (stereo unspecified)	SARS PLP yeast inconclusive, Pf growth 96h 9.28µM
COCCNC(=O)C1(C)CCCN(C(=O)COc2ccccc2)C1 (stereo unspecified)	none (no result: SARS PLP yeast, Sm TGR block, Pf growth 96h, HCV inh, Pf growth 48h)
CC1CCN(S(=O)(=O)c2ccc(N/N=C(/C#N)C(N)=O)cc2)CC1	Pf growth 96h inconclusive
CCOc1ccc(NC(=S)NC23CC4CC(CC(C4)C2)C3)cc1	Pf growth 48h 10µM
CC(C)NS(=O)(=O)c1ccc(OCC(=O)N2CCCC2)c(Cl)c1	none (no result: Pf growth 96h)
